Data published in PubChem BioAssay AID1159580 (chemical genetic matrix, 2015).
About 2,000 (36%) of roughly 5,500 compounds were called active. Another 18% or so got no clear call; they are omitted. Rule as the data show it: active = normalized growth mostly below about 0.91 (no sharp cut-off); inconclusive = no clear call, values can overlap the other calls; inactive = mostly above about 0.92. The list shows a part of the results.

Assay: chemical genetic growth profiling, strain panel (AID 1159580);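 also: tested at 20 µM; growth read once vehicle control cultures reached saturation at 30 °C; 1 = growth at the plate median or of vehicle wells; lower values mean less growth of the strain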
Conditions: growth OD

Measured: normalized growth

C=CCCCCCCCCCCCC(O)CC(O)CO (centres undefined)
inactive: S. cerevisiae deletion strains, locus YJR043C, strain POL32, hits give low values 0.952 | S. cerevisiae deletion strains, locus YJR075W, strain HOC1, hits give low values 0.896 | S. cerevisiae deletion strains, locus YKL068W, hits give low values 0.995 | S. cerevisiae deletion strains, locus YKL085W, strain MDH1 (second series), hits give low values 0.96 | S. cerevisiae deletion strains, locus YKL085W, strain MDH1, hits give low values 0.96 | S. cerevisiae deletion strains, locus YKL160W, strain elf1, hits give low values 0.989 | S. cerevisiae deletion strains, locus YKL190W, strain CNB1, hits give low values 0.947 | S. cerevisiae deletion strains, locus YKR026C, strain gcn3, hits give low values 0.988 | S. cerevisiae deletion strains, locus YKR091W, strain srl3, hits give low values 0.995 | S. cerevisiae deletion strains, locus YLL001W, strain dnm1, hits give low values 0.976 | S. cerevisiae deletion strains, locus YLL026W, hits give low values 0.997 | S. cerevisiae deletion strains, locus YLL041C, strain sdh2, hits give low values 0.998 | S. cerevisiae deletion strains, locus YLR027C, strain aat2, hits give low values 0.999 | S. cerevisiae deletion strains, locus YLR039C, strain RIC1, hits give low values 0.996 | S. cerevisiae deletion strains, locus YLR058C, strain SHM2, hits give low values 0.944 | S. cerevisiae deletion strains, locus YLR102C, strain apc9, hits give low values 0.99 | S. cerevisiae deletion strains, locus YLR221C, strain rsa3, hits give low values 0.998 | S. cerevisiae deletion strains, locus YLR258W, strain gsy2, hits give low values 1.01 | S. cerevisiae deletion strains, locus YLR262C, strain YPT6 (second series), hits give low values 1.01 | S. cerevisiae deletion strains, locus YLR262C, strain YPT6, hits give low values 0.959 | S. cerevisiae deletion strains, locus YLR268W, strain sec22, hits give low values 0.971 | S. cerevisiae deletion strains, locus YLR320W, strain mms22, hits give low values 0.985 | S. cerevisiae deletion strains, locus YLR342W, strain FKS1, hits give low values 1 | S. cerevisiae deletion strains, locus YLR357W, strain rsc2, hits give low values 0.975 | S. cerevisiae deletion strains, locus YLR370C, strain arc18, hits give low values 0.993 | S. cerevisiae deletion strains, locus YLR371W, strain rom2, hits give low values 0.952 | S. cerevisiae deletion strains, locus YLR384C, strain iki3, hits give low values 0.997 | S. cerevisiae deletion strains, locus YML016C, strain PPZ1, hits give low values 0.988 | S. cerevisiae deletion strains, locus YML120C, strain ndi1, hits give low values 0.995 | S. cerevisiae deletion strains, locus YML124C, strain tub3, hits give low values 0.991 | S. cerevisiae deletion strains, locus YMR058W, strain fet3, hits give low values 1.01 | S. cerevisiae deletion strains, locus YMR078C, strain ctf18, hits give low values 0.964 | S. cerevisiae deletion strains, locus YMR125W, strain sto1, hits give low values 0.979 | S. cerevisiae deletion strains, locus YMR129W, hits give low values 0.988 | S. cerevisiae deletion strains, locus YMR205C, strain PFK2, hits give low values 0.974 | S. cerevisiae deletion strains, locus YMR231W, strain pep5, hits give low values 0.995 | S. cerevisiae deletion strains, locus YMR263W, strain SAP30, hits give low values 0.955 | S. cerevisiae deletion strains, locus YMR307W, strain GAS1, hits give low values 0.792 | S. cerevisiae deletion strains, locus YNL067W, strain RPL9B, hits give low values 0.903 | S. cerevisiae deletion strains, locus YNL071W, strain lat1, hits give low values 0.989 | S. cerevisiae deletion strains, locus YNL128W, strain TEP1, hits give low values 0.924 | S. cerevisiae deletion strains, locus YNL153C, strain GIM3, hits give low values 0.979 | S. cerevisiae deletion strains, locus YNL209W, strain ssb2, hits give low values 1 | S. cerevisiae deletion strains, locus YNL248C, strain rpa49, hits give low values 0.993 | S. cerevisiae deletion strains, locus YNL250W, strain rad50, hits give low values 0.939 | S. cerevisiae deletion strains, locus YNL271C, strain bni1, hits give low values 0.953 | S. cerevisiae deletion strains, locus YNL322C, strain KRE1 (second series), hits give low values 0.981 | S. cerevisiae deletion strains, locus YNL322C, strain KRE1, hits give low values 0.979 | S. cerevisiae deletion strains, locus YNR049C, strain mso1, hits give low values 0.995 | S. cerevisiae deletion strains, locus YNR052C, strain pop2, hits give low values 0.946 | S. cerevisiae deletion strains, locus YOL006C, strain TOP1, hits give low values 0.808 | S. cerevisiae deletion strains, locus YOL012C, strain htz1 1.72 | S. cerevisiae deletion strains, locus YOR001W, strain rrp6, hits give low values 0.998 | S. cerevisiae deletion strains, locus YOR069W, strain VPS5, hits give low values 0.978 | S. cerevisiae deletion strains, locus YOR070C, strain gyp1, hits give low values 0.992 | S. cerevisiae deletion strains, locus YOR080W, strain dia2, hits give low values 0.998 | S. cerevisiae deletion strains, locus YOR083W, strain WHI5, hits give low values 0.965 | S. cerevisiae deletion strains, locus YOR106W, strain vam3, hits give low values 1.02 | S. cerevisiae deletion strains, locus YOR136W, strain idh2, hits give low values 0.935 | S. cerevisiae deletion strains, locus YOR144C, strain elg1, hits give low values 0.982 | S. cerevisiae deletion strains, locus YOR265W, strain rbl2, hits give low values 1 | S. cerevisiae deletion strains, locus YOR270C, strain vph1, hits give low values 1.01 | S. cerevisiae deletion strains, locus YOR290C, strain snf2, hits give low values 0.93 | S. cerevisiae deletion strains, locus YOR316C, strain cot1, hits give low values 0.977 | S. cerevisiae deletion strains, locus YPL051W, strain arl3, hits give low values 0.999 | S. cerevisiae deletion strains, locus YPL055C, strain LGE1, hits give low values 0.843 | S. cerevisiae deletion strains, locus YPL078C, strain atp4, hits give low values 0.986 | S. cerevisiae deletion strains, locus YPL106C, strain sse1, hits give low values 1.01 | S. cerevisiae deletion strains, locus YPL240C, strain hsp82, hits give low values 1 | S. cerevisiae deletion strains, locus YPL241C, strain CIN2, hits give low values 0.987 | S. cerevisiae deletion strains, locus YPR119W, strain clb2, hits give low values 0.989 | S. cerevisiae deletion strains, locus YPR141C, strain kar3, hits give low values 1 | S. cerevisiae deletion strains, locus YPR163C, strain tif3, hits give low values 0.95 | S. cerevisiae deletion strains, locus YPR167C, strain met16, hits give low values 0.964 | S. cerevisiae deletion strains, strain wtn01, hits give low values 0.904
active: S. cerevisiae deletion strains, locus YKL009W, strain mrt4, hits give low values 0.852 | S. cerevisiae deletion strains, locus YKR001C, strain vps1, hits give low values 0.839 | S. cerevisiae deletion strains, locus YLR330W, strain CHS5, hits give low values 0.917 | S. cerevisiae deletion strains, locus YLR342W, strain FKS1 (second series), hits give low values 0.756 | S. cerevisiae deletion strains, locus YLR418C, strain cdc73, hits give low values 0.759 | S. cerevisiae deletion strains, locus YML032C, strain rad52, hits give low values 0.869 | S. cerevisiae deletion strains, locus YMR223W, strain ubp8, hits give low values 0.858 | S. cerevisiae deletion strains, locus YNL233W, strain BNI4, hits give low values 0.834 | S. cerevisiae deletion strains, locus YNL298W, strain CLA4, hits give low values 0.907 | S. cerevisiae deletion strains, locus YNL307C, strain MCK1, hits give low values 0.499 | S. cerevisiae deletion strains, locus YOL147C, strain pex11, hits give low values 0.778 | S. cerevisiae deletion strains, locus YOR061W, strain CKA2, hits give low values 0.635 | S. cerevisiae deletion strains, locus YOR184W, strain ser1, hits give low values 0.719 | S. cerevisiae strains, strain wild type, hits give low values 0.861
